# From PubChem
# The list is not random: actives were taken first. Their share in the collection is about 12%.
# PI5P4Ka inh = PI5P4K alpha (human) kinase inhibition; PI5P4Kalpha enzyme, ADP-Glo luminescence, 60 min; stronger effect = lower value; max response, %; P48426; 1.2% of 330,000 active; active = max response of -50% or lower; inconclusive = between -30% and -50%; inactive = -30% or higher; also: value at the top dose of about 77 µM; % is scaled to controls: 0 for no effect and ±100 for the full control effect
# Target sequence (P48426 whole entry, looked up): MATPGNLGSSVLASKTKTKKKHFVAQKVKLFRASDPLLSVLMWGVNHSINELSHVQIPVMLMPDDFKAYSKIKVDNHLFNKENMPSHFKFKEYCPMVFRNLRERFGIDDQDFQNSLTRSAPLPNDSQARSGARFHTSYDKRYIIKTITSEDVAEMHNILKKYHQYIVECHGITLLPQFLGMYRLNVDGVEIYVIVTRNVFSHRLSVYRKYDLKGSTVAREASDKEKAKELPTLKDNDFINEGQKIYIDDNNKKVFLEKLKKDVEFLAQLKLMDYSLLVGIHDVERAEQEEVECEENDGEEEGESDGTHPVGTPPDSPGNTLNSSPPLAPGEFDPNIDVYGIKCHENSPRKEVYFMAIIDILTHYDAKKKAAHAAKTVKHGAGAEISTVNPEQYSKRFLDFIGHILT
#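 Single end-point luminescence (ADP-Glo) quantified ADP from PI5P4Kalpha turnover; ATP 5 microM final, 1 h at RT, 0.1% CHAPS and 0.28 mM EGTA in HEPES pH 7.4.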
# G9a inh = blocks human histone lysine methyltransferase G9a | Q96KQ7 | G9a H3K9 monomethylation, AlphaScreen, 2 h | Potency, µM (highest dose often 102 µM), inactives show top-dose activity, negative = inhibition, usual class: inhibitors | 8.8% of 350,000 active; also: potency is read from the fitted curve at half-maximal effect; % is scaled to controls: 0 for no effect and ±100 for the full control effect; nearly all actives have a fitted effect of over 75% in size
#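 Signal arises when biotinylated H3K9 peptide, once monomethylated, bridges streptavidin donor and antibody-captured acceptor beads. Enzyme at 20 nM was preincubated 15 min with test compounds; peptide 500 nM and SAM 20 uM then reacted for 2 h.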
# HP1b chromo inh = HP1-beta chromodomain-methylated histone interaction inhibition | P83916 | AlphaScreen HP1-beta / biotin-H3K9me3 peptide binding | Potency, µM (series often up to 114 µM), for the others: top-dose activity change, negative = inhibition, hits mostly inhibitors | 0.56% of 390,000 active; also: potency is read from the fitted curve at half-maximal effect; nearly all actives have a fitted effect of over 70% in size
# Target sequence (P83916 whole entry, looked up): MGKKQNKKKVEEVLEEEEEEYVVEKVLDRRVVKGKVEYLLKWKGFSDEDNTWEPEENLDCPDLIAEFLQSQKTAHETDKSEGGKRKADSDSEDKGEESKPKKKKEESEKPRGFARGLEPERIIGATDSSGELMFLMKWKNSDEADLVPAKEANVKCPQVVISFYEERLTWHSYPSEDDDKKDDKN
#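 Compound inhibition of the preformed complex between 50 nM HP1-beta and 50 nM biotinylated H3K9me3 peptide was read by AlphaScreen. Buffer was PBS pH 7.4 with 0.01% Tween-20. Incubations ran 30 min at room temperature, with 10 ug/mL donor/acceptor beads.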
# BAZ2B inh = inhibitors of human BAZ2B bromodomain. AID 504333. Potency, µM (series often up to 114 µM), for the others: at the highest dose activity change, negative = inhibition, usual class: inhibitors. 4.4% of 360,000 active. AlphaScreen BAZ2B-H3K14Ac peptide displacement. Q9UIF8; also: potency is read from the fitted curve at half-maximal effect; % is scaled to controls: 0 for no effect and ±100 for the full control effect; nearly all actives have a fitted effect of over 60% in size
#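 BAZ2B (50 nM) with biotin-H3(5-23)K14Ac peptide (50 nM) in PBS pH 7.4, 0.01% Tween-20, preformed 30 min, then compound 30 min at room temperature; top concentration 110uM. AlphaScreen streptavidin donor/nickel chelate acceptor beads (10 ug/mL final), 20 min dark, signal read.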
# PLK1 PBD block = PLK1 (human) polo-box domain binding inhibition | P53350 | Plk1 PBD binding of FITC phosphopeptide, fluorescence polarization | Potency, µM, for the others: max response, negative = inhibition, hits mostly inhibitors | 2.8% of 360,000 active; also: potency is read from the fitted curve at half-maximal effect; series mostly up to about 57 µM; % is scaled to controls: 0 for no effect and ±100 for the full control effect; nearly all actives have a fitted effect of over 65% in size
# JMJD2A Tudor inh = JMJD2A Tudor domain (human) inhibition | 4.4% of 390,000 active | AlphaScreen JMJD2A-Tudor / H3K4me3 peptide binding | Potency, µM (top dose mostly 114 µM), inactives show top-dose activity change, negative = inhibition, most hits filed as inhibitors | O75164; also: potency is read from the fitted curve at half-maximal effect; % is scaled to controls: 0 for no effect and ±100 for the full control effect; nearly all actives have a fitted effect of over 50% in size
# * = called active by the depositor; ? = inconclusive; . = not tested or not shown; ! = not active in a repeat; [ ] = another dose, or the depositor's remark. Unless noted, calls follow the shape of the dose curve; as a rule, active = well fitted curve in the direction sought with a large enough effect; inconclusive = small, poorly fitted or top-dose-only effect, or another doubt; inactive = no such curve, though single readings can be large; an effect the other way counts as inactive or inconclusive.
SMILES,PI5P4Ka inh,G9a inh,HP1b chromo inh,BAZ2B inh,PLK1 PBD block,JMJD2A Tudor inh
COc1cc2c(cc1NC(=O)c1cccc([N+](=O)[O-])c1)oc1ccccc12,-4,50µM*,-14%,4%,-11%,-17%
COCCNC(=S)N(C)C1(c2ccccc2Cl)CCCCC1=O (stereo not drawn),-1,45µM*,27%,-13%,-11%,-3%
NCCCN(Cc1ccc(Cl)c(Cl)c1)c1ccccn1,.,.,-2%,.,.,-31%
Cc1ccc(CNC(=O)CCC2CCCN(C(=O)CCC(F)(F)F)C2)o1 (stereo not drawn),3,50µM*,38%,3%,-21%,-8%
O=C(NNC(=S)Nc1ccccc1)c1cccc(Br)c1,.,50µM*,3%,8%,?,-19%
COc1ccc(C(=O)NNc2ccccc2)cc1,0,8.9µM*,13%,?,2%,-3%
CCOc1ccccc1NC(=O)C1C2C=CC(O2)C1C(=O)O (stereo not drawn),-11,?,36%,?,-3%,-27%
CCOC(=O)c1c(C)c(-c2ccccc2)n(CC(=O)N2CCCC2)c1C,11,-20%,27%,-38%,-6%,-22%
Cc1nccn1CC(=O)O,8,-8%,46%,-1%,-2%,-1%
COc1ccc(N2CCN(C(=O)CN(c3cccc(OC)c3)S(=O)(=O)c3ccccc3)CC2)cc1,-2,8.9µM*,?,?,1%,?
CCc1nc2nc(C)c(NS(=O)(=O)c3ccc(C)cc3)c(=O)n2[nH]1,.,-28%[59 µM],29%,-10%,.,-3%
CCCCCCCCCCCCCCCC[n+]1cccc(C(=O)N(CC)CC)c1,-73*!,?,10%,-23%,?,-21%
Cn1c(=O)c2c(-c3ccccc3)n(CCCO)cc2n(C)c1=O,.,-41%[59 µM],46%,11%,.,-22%
COc1ccc(C2/C(=C(/O)c3ccc4c(c3)CC(C)O4)C(=O)C(=O)N2CCCN2CCOCC2)cc1OC (stereo not drawn),-5,?,36%,-14%,5%,-5%
Cc1cc(NC(=O)COc2ccc3oc4ccccc4c3c2)no1,-12,23%,-12%,20%,30µM*,5%[11.4 µM]
Cc1cc(C)n2nc(SC(C)C(=O)N(C)c3ccccc3)nc2n1 (stereo not drawn),2,-6%[2.33 µM],40%,9%,5%,1%
Cc1cccc(Cn2c(CNS(=O)(=O)c3ccc(C(C)C)cc3)nc3cccnc32)c1,.,5%[59 µM],25%[57 µM],1%,.,-2%
O=C(CSc1nnc(CNC(=O)c2c(F)cccc2F)o1)NCc1ccc2c(c1)OCO2,3,.,.,.,-5%,.
CCC(=O)NC(=S)NNC(=O)c1ccc(OC)cc1,.,22µM*,32%,4%,-6%,22µM*
Cc1c(-c2ccccn2)c(=O)[nH]n1-c1ccc(F)cc1,0,-29%,28%,50µM*,2%,?
COc1ccccc1S(=O)(=O)Nc1ccc2cn[nH]c2c1,2,13%[59 µM],19%,2%,-2%,-7%
O=C(O)c1ccc(N=Nc2c(O)[nH]c3ccccc23)cc1,?,.,8%,?,-7%,-33%
CN(C)S(=O)(=O)c1cccc(NC(=S)NCCCn2ccnc2)c1,-8,-1%,14%,79µM*,-25%,-4%[57.1 µM]
CCCCSc1nc(C(=O)O)cc(=O)[nH]1,-6,40µM*,40%,-2%,2%,40µM*
CC(C)C(=O)NC(c1ccc(Cl)cc1Cl)c1ccc2cccnc2c1O (stereo not drawn),-1,44%[0.501 µM],34%,?,1%,-14%
SMILES,PI5P4Ka inh,G9a inh,HP1b chromo inh,BAZ2B inh,PLK1 PBD block,JMJD2A Tudor inh
CC1(C)Cc2c(sc(NC(=O)c3ccco3)c2C#N)CO1,-3,-27%[59 µM],34%,-31%,-1%,-14%
O=C(C=C1CCN(c2ncc(C(F)(F)F)cc2Cl)CC1)NNC(=O)Nc1ccccc1,.,11µM*,19%,3%,-3%,-12%
Cc1ccc(NC2=C(N3CCOCC3)C(=O)c3ccccc3C2=O)cc1,.,?,13µM*,14µM*,-13%,14µM*
CCOC(=O)N1CCN(C(=O)Nc2sc3nc4n(c(=O)c3c2C)CCC(C)CC4)CC1 (stereo not drawn),.,32µM*,9%,-35%,-17%,-29%
CC[C@H](C)[C@@H]1NC(=O)c2cc([N+](=O)[O-])cc(F)c2NCCCC[C@@H](C(N)=O)NC(=O)[C@H](CCCCN)NC1=O,1,?,4%,-7%,-4%,-31%
CO/N=C(\C(=O)N[C@@H]1C(=O)N2C(C(=O)O)=C(COC(C)=O)CS[C@H]12)c1csc(N)n1,.,11µM*,.,.,.,.
CCCCn1c(=N)n(CC(O)c2ccccc2)c2ccccc21 (stereo not drawn),1,.,5%,-2%,-5%,-11%
N#Cc1c(=O)c2nc(NCCCO)ncc2n2c(=O)c3ccccc3[nH]c12,-65*,45µM*,28%,13µM*,-16%,56µM*
CCN(CC)C(=O)C1CCCN(Cc2ccc(N(C)C)cc2)C1 (stereo not drawn),10,14µM*,?,32µM*,6%,45µM*
CC(=O)Nc1cc(C(=O)Nc2ccc3c(c2)N(C)C(=O)c2ccccc2S3)ccc1C,.,4%[59 µM],17%,0%,.,-9%
NC(=O)c1ccc(-n2nnnc2SCC(=O)Nc2ccc(N3CCOCC3)c(Cl)c2)cc1,-29,8%[59 µM],-2%,-2%,24µM*,2%[11.4 µM]
CC(O)(c1ccc(F)c(F)c1)c1nc(-c2cc(F)cc(F)c2)cs1 (stereo not drawn),39,.,.,.,5%,.
COc1ccc(CCn2c(=S)[nH]c(=O)c3[nH]cnc32)cc1OC,.,.,53%,.,.,-7%
CNc1cccc(S(=O)(=O)N2CCN(S(=O)(=O)c3ccc4c(c3)OCCO4)CC2)c1,.,.,.,.,.,-16%
S=c1oc(-c2ccncc2)nn1CCc1ccncc1,4,3%[12.7 µM],40%,56µM*,-6%,-19%
COc1cc(NS(=O)(=O)c2ccc(N/C=C\C(=O)c3ccc(OC)c(OC)c3)cc2)nc(OC)n1,1,?,27%,-10%,-13%,-13%
O=c1c2ccccc2nc(COc2ccccc2)n1/N=C/c1c[nH]c2ccccc12,-4,-2%,11%,2%,3%,-11%
O=C(O)CN1C(=O)S/C(=C\c2cccnc2)C1=O,0,.,6%[57 µM],50µM*,-12%,-18%
C=C(C)C1CCC2(C(=O)O)CCC3(C)C(CCC4C5(C)C(C=O)C(O)C(C)(C)C5CCC43C)C12 (stereo not drawn),-54*,-16%[59 µM],6%,-25%,?,-22%
CCc1cc(C(c2cccc(OC)c2)N2CCOCC2)c(NC(=O)c2ccccc2)s1 (stereo not drawn),10,5%,29%,-31%,-13%,-23%
